In PubChem BioAssay AID488890 (Southern Research Specialized Biocontainment Screening …, 2010):
Out of some 320,000 compounds screened, about 1,300 (0.41%) were called active. Another 3% or so got no clear call; they are omitted. The rule behind the calls is not given here. A selection follows. Potency and affinity values are given separately.

test: growth inhibition of non-replicating M. tuberculosis (AID 488890); details: Mycobacterium tuberculosis non-replicating, at 25 µM, stronger effect = higher value;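 note: plate controls were DMSO cells for no effect and high antibiotic wells for full effect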

SMILES | inhibition
COc1ccc(-c2nc(-c3cccs3)no2)cc1 | 24.2%
COc1ccc(/C=N/c2nc3ccccc3n2CCN2CCCCC2)cc1OC | 4.24%
Cc1ccc(S(=O)(=O)N2CCOC2CNC(=O)C(=O)NCCN(C)C)cc1 (stereo not drawn) | -4.76%
CCN(C(=O)COC(=O)c1ccc(Cl)cc1N)C1CCCCC1 | 30.8%
O=c1c2cc([N+](=O)[O-])cc([N+](=O)[O-])c2[nH]n1-c1ccccc1 | 5.65%
COc1ccc(CNC(=O)C/C(C)=N/NC(=O)COc2cccc(C)c2)cc1 | -10.6%
CC(=NNC(=O)COc1cccc(C)c1)c1cccnc1 | 2.36%
O=S(=O)(Nc1ccc2c3c(cccc13)CC2)c1ccc(F)cc1 | 21.3%
O=S(=O)(Nc1c(O)ccc2ccccc12)c1ccc(F)cc1 | -1.3%
O=C(COc1ccc(Br)cc1)Nc1ccccc1N1CCCC1 | 26.6%
O=C(Nc1nc2ccccc2n1Cc1ccccc1)c1ccc(COc2ccccc2[N+](=O)[O-])o1 | -4.43%
CCn1c(CNC(=O)c2ccccc2)nc2ccccc21 | 2.98%
CCn1c(NC(=O)Nc2ccccc2OC)nc2ccccc21 | 43%
CCn1c(NC2CCCCC2)nc2ccccc21 | 8.52%
CN(C)CCCn1c(NC(=O)C2CCCCC2)nc2ccccc21 | 24.1%
CCn1c(-c2nonc2NC(=O)c2ccccc2)nc2ccccc21 | 3.27%
CCn1c(NC(=O)c2ccc(COc3ccc(C)cc3[N+](=O)[O-])o2)nc2ccccc21 | 14%
CCn1c(NC(=S)Nc2ccccc2)nc2ccccc21 | 57.9%
COc1ccc(C(C)(C)NC(=O)C2CCC(=O)N(C3CCCC3)C2)cc1OC (stereo not drawn) | 1.54%
O=C(O)c1cc(-c2ccc(Cl)cc2)n(-c2ccc(Cl)cc2)n1 | 28.3%
O=C(COC(=O)c1ccc(OC(F)F)cc1)Nc1cccc(S(=O)(=O)NC2=NCCC2)c1 | -15.4%
CN(C)S(=O)(=O)N1CCC(Oc2ccc(C(=O)N3C[C@H]4CC[C@H]3C4)cc2)CC1 | -6.7%
O=C(CCS(=O)(=O)Cc1ccccc1)NCC1CCCO1 (stereo not drawn) | -2.41%

SMILES | inhibition
CNC(=O)n1cc(C)c(-c2cccs2)n1 | 3.54%
O=C(NCc1cccnc1)C1CCC(CNS(=O)(=O)c2cccc3nsnc23)CC1 (stereo not drawn) | -1.6%
CCOc1cc(S(=O)(=O)NC2CCCCC2)ccc1F | 22.4%
C=CCn1c(SCC(=O)Nc2ccc(C(=O)O)cc2)nc2scc(-c3ccccc3)c2c1=O | 6.43%
O=C(Nc1nc2ccccc2n1CCN1CCOCC1)c1ccccc1 | 78.5%
Cn1c(NC(=O)c2cccnc2)nc2ccccc21 | 74.7%
Cn1c(CCNC(=O)c2ccccc2)nc2ccccc21 | -11.6%
CCn1c(/C=N/Nc2ccc(C(=O)O)cc2)nc2ccccc21 | 5.68%
CCn1c(C)nc2cc(C(=O)N/N=C/c3ccc(OC)cc3)ccc21 | -1.99%
CCCn1c(CNC(=O)c2ccccc2)nc2ccccc21 | 1.31%
Cc1ccc(-n2nc3c(=O)n(CCCC(=O)NCc4ccc(Cl)cc4)nc(C)c3c2C)cc1 | 52.4%
Cc1ccc(C(C(=O)NC2CCCC2)N(C(=O)c2csnn2)c2ccccc2)o1 (stereo not drawn) | 9.58%
O=[N+]([O-])c1cccc(/C=N\N2CCN(Cc3ccccc3Cl)CC2)c1 | -2.97%
O=C(COc1ccc(Br)cc1)N1CCC(c2ccccc2)C1 (stereo not drawn) | 68%
COC(=O)C1(C)CN(S(=O)(=O)c2ccc(C)cc2)c2cc(OC)ccc2C1=O (stereo not drawn) | 35.5%
Cc1cc(Sc2ccc([N+](=O)[O-])cn2)ccc1Br | 12.1%
O=S(=O)(c1cccc(C(F)(F)F)c1)c1ccc(O)cn1 | 0.61%
O=[N+]([O-])c1ccc(Oc2cccc(C(F)(F)F)c2)nc1 | 65.4%
CC1=NCCN1S(=O)(=O)c1ccc(Br)c(C)c1 | 1.05%
CCOc1ccc(CCNC(=O)COC(=O)Cn2cnc3ccccc3c2=O)cc1OCC | 18.2%
COc1ccccc1CNC(=O)COC(=O)COc1ccccc1Cc1ccccc1 | 25.1%
O=C(Nc1cccc(-n2cnnn2)c1)c1ccoc1COc1ccc(Cl)cc1 | 5.71%
CSc1ccccc1C(=O)C1CCCN(S(=O)(=O)c2c(C)noc2C)C1 (stereo not drawn) | -0.64%

SMILES | inhibition
Cc1ccc(Nc2c(-c3ccco3)nc3ccccn23)cc1 | 43.3%
c1ccc(Nc2c(-c3ccco3)nc3ccccn23)cc1 | 43.1%
CCOc1ccc(S(=O)(=O)N(CC(=O)NCc2cccnc2)c2ccc(F)cc2)cc1 | 1.08%
CCN(C[C@H]1N[C@@](CC)(C(=O)OC)[C@H]2C(=O)N(C)C(=O)[C@@H]12)C(=O)Nc1ccc(C)cc1 | 3.1%
O=C(O)C1CC(=O)N(c2ccc3c(c2)OCCO3)C1 (stereo not drawn) | -10.2%
O=C1c2ccccc2NC(c2ccc3c(c2)OCCO3)N1c1ccc2c(c1)OCCO2 (stereo not drawn) | 29.3%
CN1CCN(c2ccc(CNC(=O)c3ccc4c(c3)OCCO4)cc2)CC1 | -0.49%
Cc1cc(Cl)ccc1NC(=O)COC(=O)c1nc2nccc(C)n2n1 | -0.03%
CC(CN1CCCC1)OC(=O)c1ccc(Br)cc1 (stereo not drawn) | -10.6%
COc1cc2c(cc1OC)CN(CCOc1ccc(Br)cc1)CC2 | 17.6%
COc1cc2c(cc1OC)CN(C(=O)CCC(=O)c1ccc(F)cc1)CC2 | 19.6%
O=C(NCCCN1CCOCC1)c1ccc(Br)cc1 | 17.1%
O=C(CCN1CCOCC1)c1ccccc1 | 75.5%
O=C(NCCN1CCOCC1)c1ccc(Cl)cc1 | -1.14%
O=C(CN1CCOCC1)c1ccc(Br)cc1 | 61.8%
CC(CN1CCOCC1)OC(=O)c1ccccc1 (stereo not drawn) | -8.24%
O=C(CCc1ccccc1)Nc1ccccc1F | 18.9%
COc1ccccc1N(C(=O)CNC(=O)c1ccco1)C(C(=O)NC1CCCC1)c1ccncc1 (stereo not drawn) | 2.47%
CSc1cccc(NC(=O)CCNS(=O)(=O)c2ccc3[nH]c(=O)oc3c2)c1 | -8.71%
O=C(NCCCN1CCOCC1)c1cc2c([nH]c3ccccc32)c(-c2cccc(Br)c2)n1 | 77.1%
CN=C1S/C(=C/c2cn(CC(=O)OC)c3ccccc23)C(=O)N1C | 47.1%
O=C(O)C1CC(=O)N(CCOc2ccccc2)C1 (stereo not drawn) | -0.16%
CC1CCC(NC(=O)CCNC(=O)c2ccc(Br)cc2)CC1 (stereo not drawn) | 67.6%

SMILES | inhibition
Cn1cnnc1Sc1ccc(C(=O)NCCC23CC4CC(CC(C4)C2)C3)cc1[N+](=O)[O-] | 33.9%
COc1ccc(C(C)C)cc1S(=O)(=O)NCC1CCCO1 (stereo not drawn) | 16%
CC1CCCN(CCC(=O)Nc2ccc(Br)cc2)C1 (stereo not drawn) | 10.6%
CC1CCCN(CCOc2ccc(Br)cc2)C1 (stereo not drawn) | 16.9%
COc1ccc(OC)c2c1CC(C)(C)NC2=O | -28.9%
COc1ccc(/C=C2/SC(=S)N(CCCC(=O)Nc3ccc(O)cc3)C2=O)cc1 | 71.1%
COc1ccc(/C=C2\SC(=S)N(CCCC(=O)Nc3ccc(O)cc3)C2=O)cc1 | 53.3%
Cc1ccc(S(=O)(=O)CCC(=O)Oc2ccc3c(C)cc(=O)oc3c2)cc1 | 6.87%
CC(C)CNC(=O)N1c2ccccc2Sc2ccccc21 | 30.4%
N=c1c(S(=O)(=O)c2ccc(Cl)cc2)cc2c(=O)n3ccccc3nc2n1CCc1ccccc1 | 16.6%
Cc1ccc(C)c(OCCCN2CCCC2)c1 | -3.13%
Fc1ccccc1/C=N/Nc1nc2ccccc2o1 | 14.1%
Brc1ccc(/C=N/Nc2nc3ccccc3o2)cc1 | 0.82%
Oc1ccc(/C=N/Nc2ncc(Br)cn2)c(O)c1 | 57.8%
Oc1ccc(Br)cc1/C=N/Nc1ncc(-c2ccccc2)cn1 | 1.56%
Clc1cc(Cl)cc(NC2=NCCS2)c1 | 5.95%
COc1ccc(S(=O)(=O)n2oc(=O)cc2-c2ccccc2)cc1OC | -6.84%
Cc1occc1C(=O)NC1CCCc2ccccc21 (stereo not drawn) | 3.75%
Cc1ccc(NC(=O)COc2ncnc3sccc23)cc1S(=O)(=O)N(C)C | 7.74%
Cc1c(C#N)c2ccccc2n1C | -15.1%
COC(=O)C1CC(=O)N(c2ccc(C)cc2)C1 (stereo not drawn) | 24.5%
O=C(O)C1CC(=O)N(c2ccc(OCc3ccccc3Cl)cc2)C1 (stereo not drawn) | 31.4%
O=C(OCc1ccccc1Cl)C1CC(=O)N(Cc2ccco2)C1 (stereo not drawn) | 12.3%

SMILES | inhibition
COc1ccc(N2CC(C(=O)OCC(=O)c3ccc(C)cc3)CC2=O)cc1 (stereo not drawn) | 23.6%
COc1cccc(COC(=O)C2CC(=O)N(Cc3ccc(C)cc3)C2)c1OC (stereo not drawn) | 76.5%
NC(=O)C1CC(=O)N(c2ccc(OCc3ccccc3Cl)cc2)C1 (stereo not drawn) | 58.3%
O=C1N(Cc2cccnc2)C[C@@H]2C[C@@H](c3cccc(OCc4ccccc4)c3)N3CCC[C@@]123 | 13.3%
O=C(C1CCCN(C2CC(=O)N(c3ccc(Cl)cc3)C2=O)C1)N1CCCC1 (stereo not drawn) | 62.9%
COc1cc(/C=N/NC(=O)c2cc(C)oc2C)cc(OC)c1OC | 5.12%
Cc1cc(C(=O)OC(C)C(=O)N2CCc3ccccc32)ccc1[N+](=O)[O-] (stereo not drawn) | -2.01%
C=CCc1ccc(OCCCCOc2ccc(C(=O)O)cc2)c(OC)c1 | 65.2%
CCOc1ccc(C(=O)OCC(=O)N(Cc2ccccc2)Cc2ccccc2)cc1OC | 6.46%
CCN(C(=O)COn1nnc2ccc(S(=O)(=O)N(C)C)cc21)C1CCS(=O)(=O)C1 (stereo not drawn) | -12%
Cc1ccccc1OC1CCN(C(=O)C2CCC(=O)N(C3CCCC3)C2)CC1 (stereo not drawn) | -4.05%
COc1ccnc2c1c(=O)n(Cc1ccc(Cl)cc1Cl)c(=O)n2C | 7.37%
COc1ccc(OC)c(S(=O)(=O)NCC(=O)O)c1 | -1.93%
C[C@H](CO)N1C[C@H](C)[C@@H](CN(C)S(C)(=O)=O)Oc2ccc(NC(=O)C3CCCCC3)cc2C1=O | -13.1%
O=c1cc(-c2ccc(O)cc2)oc2cc(O)cc(O)c12 | 20.1%
O=c1cc(-c2ccccc2)oc2cc(O)cc(O)c12 | 9.39%
CCOC(=O)c1ccc(NC(C)=O)c([N+](=O)[O-])c1 | -2.26%
CCOC(=O)c1ccc([N+](=O)[O-])cc1NC(C)=O | -5.06%
Cc1cc(S(=O)(=O)NCCCn2ccnc2)c(C)cc1Cl | 21.8%
Cc1ccc(NC(=O)C2C3C=CC4(O3)C2C(=O)N(CCN2CCOCC2)C4C(=O)NC2CCCCC2)cc1C (stereo not drawn) | 4.86%
COc1ccc(Cl)cc1S(=O)(=O)NC(C)C(=O)NCc1cccnc1 (stereo not drawn) | 0.53%
